# Screening results from PubChem.
# HTT promoter inh: Primary qHTS for Identification of Small Molecule Inhibitors of Huntingtin Promoter Activity | HEK293 HTT promoter firefly luciferase reporter, 24 h | Potency, µM (doses to about 57.5 µM), actives largely listed as inhibitors | 0.93% of 48,000 active; further: nearly all actives have a fitted effect of over 50% in size
#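 Quantitative HTS used concentration series of up to 57.5 uM final on HEK293 luciferase reporter cells, 24 h at 37 degrees C. Readout was Dual-Glo firefly luminescence.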
# pS6 MEF inh: Acumen qHTS Assay for Inhibitors of the mTORC1 Signaling Pathway in MEF (Tsc2-/-, p53-/-) Cells: Sytravon; Tsc2-/- p53-/- MEF, phospho-rpS6 immunofluorescence/PI, 24 h; Potency, µM (titrated, usually from 38.3 µM), most hits filed as inhibitors; 0.78% of 44,000 active; AID 493208, 2011; further: nearly all actives have a fitted effect of over 50% in size
#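 Tsc2-/-, p53-/- MEFs (empty-vector stable line) in DMEM + 10% FBS were treated with compounds 24 h at 37 degree Celsius, fixed, and immunostained for phospho-rpS6 (Alexa-488) with propidium iodide counterstain. Laser-scanning cytometry gave % positive cells, normalized against 7.5 nM rapamycin and DMSO.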
# HTT-AS promoter: Primary qHTS for Identification of Small Molecule Activators of Huntingtin-Antisense Promoter Activity; HEK293 HTT-AS promoter firefly luciferase reporter, 24 h; response scale: percent change from vehicle, -100% = no light; Potency, µM (titrated, usually from 57.5 µM), usual class: activators; 0.24% of 48,000 active; further: nearly all actives have a fitted effect of over 55% in size
#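 HEK293 luciferase promoter-reporter cells (2,500/well) plated 24 h, then compounds added at up to 57.5 uM final for 24 h at 37 °C. Firefly luminescence by Dual-Glo, normalized to vehicle (0%) and zero RLU (-100%).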
# S16 viability: Cell viability qHTS assay in S16 Pmp22-F2sN cells; S16 Pmp22-F2sN Schwann cells viability, CellTiter-Glo, 24 h; Potency, µM (highest dose often 57.5 µM), most hits filed as cytotoxic; 0.48% of 43,000 active; further: nearly all actives have a fitted effect of over 65% in size
#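 Seed 500-1,000 S16 Pmp22-F2sN cells per well in phenol-red-free DMEM with 10% heat-inactivated FBS; pin-add 23 nL compound; incubate 24 h at 37C; add CellTiter-Glo, wait 15 min protected from light; read luminescence.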
# PMP22 txn: Cell-based coincidence reporter assay to measure PMP22 gene transcription in S16 Pmp22-F2sN cells - Primary screen; 2% of 43,000 active; Potency, µM (top dose mostly 57.5 µM), actives largely listed as inhibitors; S16 Pmp22-F2sN Schwann cells (luciferase reporters placed in the Pmp22 gene), FLuc/NLuc coincidence luminescence, 24 h; active means clear falling dose curves in both reporters; inconclusive means both reporters move, but less clearly or upward; inactive means either reporter flat; the % is the NLuc reporter signal
#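 Rat S16 Pmp22-F2sN cells, 500-1,000/well in phenol red-free DMEM + 10% FBS, compound-treated 24 h (37C, 5% CO2). Luminescence: FLuc read, Stop&Glo added, NLuc read.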
# NLuc saturating: Biochemical NLuc saturation counterscreen for small molecule modulators of PMP22 gene expression - Nano-Glo assay; shares compounds with PMP22 txn; AID 1508638, 2021; Secreted NLuc enzyme (filtered S16 cell medium), Nano-Glo luminescence; 4% of 690 active; Potency, µM (doses to about 57.5 µM), usual class: inhibitors
# NLuc Km ctr: Biochemical coelenterazine-based NLuc counterscreen for small molecule modulators of PMP22 gene expression - Km assay | shares compounds with PMP22 txn | secreted NLuc enzyme, coelenterazine luminescence, Km conditions | Potency, µM (series often up to 57.5 µM), most hits filed as inhibitors | 5% of 690 active | AID 1508639, 2021
# FLuc ctr PMP22: Biochemical FLuc counterscreen for small molecule modulators of PMP22 gene expression; shares compounds with PMP22 txn; Potency, µM (titrated, usually from 57.5 µM), actives largely listed as inhibitors; AID 1508640, 2021; 690 tested, under 10 active; purified P. pyralis FLuc, luminescence, 10 min
# Target sequence (P08659 whole entry, looked up): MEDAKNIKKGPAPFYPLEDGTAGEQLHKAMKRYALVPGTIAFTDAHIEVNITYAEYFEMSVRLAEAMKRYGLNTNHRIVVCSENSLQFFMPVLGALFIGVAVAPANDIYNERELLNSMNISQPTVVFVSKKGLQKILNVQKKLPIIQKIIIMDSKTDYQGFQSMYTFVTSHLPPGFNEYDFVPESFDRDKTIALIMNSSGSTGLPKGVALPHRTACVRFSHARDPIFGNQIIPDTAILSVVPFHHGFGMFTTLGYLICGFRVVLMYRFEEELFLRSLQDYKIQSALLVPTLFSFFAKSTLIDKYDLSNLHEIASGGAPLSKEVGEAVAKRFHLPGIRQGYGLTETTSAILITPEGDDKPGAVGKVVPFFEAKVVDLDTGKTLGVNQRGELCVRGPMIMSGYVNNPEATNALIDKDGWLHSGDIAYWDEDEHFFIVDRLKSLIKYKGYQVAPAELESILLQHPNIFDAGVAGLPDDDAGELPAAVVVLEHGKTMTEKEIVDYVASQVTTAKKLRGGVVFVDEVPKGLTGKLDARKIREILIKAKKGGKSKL
# S16 F2sN tox cnf: Cell viability qHTS assay in S16 Pmp22-F2sN cells - Confirmatory screen. shares compounds with PMP22 txn. S16 Schwann cells viability, CellTiter-Glo ATP luminescence, 24 h. Potency, µM (highest dose often 57.5 µM), actives largely listed as cytotoxic. 7% of 690 active. AID 1508641, 2021
# PMP22 txn conf: Cell-based coincidence reporter assay to measure PMP22 gene transcription in S16 Pmp22-F2sN cells - Confirmatory screen; shares compounds with PMP22 txn; S16 Schwann cells Pmp22-F2sN, dual luciferase, 24 h; Potency, µM (titrated, usually from 57.5 µM), usual class: inhibitors; 22% of 690 active; active means clear falling dose curves in both reporters; inconclusive means both reporters move, but less clearly or upward; inactive means either reporter flat; the % is the FLuc reporter signal
# Hits are given with their value; i = inactive; ? = inconclusive; nt = no result given; [ ] = remark or other dose. Rows were chosen to be rich in hits. Some 3.6% of all compounds tested hit in one or more screens of this group. Unless noted, the call rests on the fitted dose curve; in most records, active means well fitted curve in the direction sought with a large enough effect; inconclusive means small, poorly fitted or top-dose-only effect, or another doubt; inactive means no such curve, though single readings can be large; an effect the other way counts as inactive or inconclusive.
SMILES,HTT promoter inh,pS6 MEF inh,HTT-AS promoter,S16 viability,PMP22 txn,NLuc saturating,NLuc Km ctr,FLuc ctr PMP22,S16 F2sN tox cnf,PMP22 txn conf
Cc1ncc(CO)c2c1Oc1nc(-c3ccccc3)nc(SCC(=O)N3CCCCC3)c1C2,i,i,i,i,12µM,i,i,i,?,?
COc1ccc(COC(=O)c2[nH]c3c(c2C)C(=O)CC(c2ccc(OC)c(OC)c2)C3)cc1 (stereo not drawn),10µM,i,i,i,i,nt,nt,nt,nt,nt
Cn1c(-c2cccc(Br)c2)cnc1NCc1cccc(F)c1,i,?,i,i,?,i,?,i,i,i
CCOC(=O)c1ccc(N2C(=O)c3n[nH]c(-c4ccco4)c3C2c2ccc(OCC)cc2)cc1 (stereo not drawn),20µM,13µM,i,?,?,nt,nt,nt,nt,nt
NC[C@H]1O[C@H](O[C@H]2[C@@H](O)[C@@H](O[C@H]3O[C@H](CO)[C@@H](O)[C@H](N)[C@@H]3O)[C@H](N)C[C@@H]2N)[C@H](N)C[C@H]1O,i,nt,i,nt,nt,nt,nt,nt,nt,nt
Cn1c(=O)n(-c2ccc3c(c2)OCO3)c2nc(-c3ccc(Cl)cc3)nc(C(N)=O)c21,i,i,i,i,?,i,i,i,i,i
CC(C)c1ccc(-c2nc(C(N)=O)c3c(n2)n(-c2ccc4c(c2)OCO4)c(=O)n3C)cc1,i,i,i,i,?,nt,nt,nt,nt,nt
COc1cc(C2c3c(oc4ccccc4c3=O)C(=O)N2Cc2ccccc2Cl)ccc1O (stereo not drawn),i,i,i,i,11µM,i,i,i,i,?
Cc1ccc(-c2nc3ccccc3[nH]2)cc1NC(=O)COc1ccc(Cl)cc1Cl,?,i,i,?,i,nt,nt,nt,nt,nt
O=C(c1cc(O)c(O)c(O)c1)c1ccc(O)c(O)c1O,i,nt,i,nt,nt,nt,nt,nt,nt,nt
CCCCN(Cc1cc2ccccc2[nH]c1=O)C(=O)c1cccc(Cl)c1,?,i,i,i,20µM,?,?,i,?,i
COc1ccc(C2CC(=O)c3c([nH]c(C(=O)OCc4ccccc4)c3C)C2)cc1 (stereo not drawn),i,i,i,?,?,nt,nt,nt,nt,nt
O=c1ccn([C@@H]2O[C@H](CO)[C@H](O)[C@@H]2F)c(=O)[nH]1,?,nt,i,nt,nt,nt,nt,nt,nt,nt
COc1cccc(NC(=O)CSc2ncc3c(n2)-c2ccc(Cl)cc2N(C)S3(=O)=O)c1,i,i,i,i,2.5µM,i,i,i,i,?
CC(C)NC(=O)Nc1ccc2c(c1)N(C)C(=O)c1ccccc1S2,i,?,i,i,i,nt,nt,nt,nt,nt
CC[C@@]1([C@@H]2O[C@@H]([C@H]3O[C@@](O)(CO)[C@H](C)C[C@H]3C)C[C@H]2C)CC[C@H]([C@]2(C)CC[C@]3(C[C@H](O)[C@@H](C)[C@@H]([C@@H](C)[C@@H](OC)[C@H](C)C(=O)O)O3)O2)O1,?,nt,i,nt,nt,nt,nt,nt,nt,nt
O=C(O)c1ccc(O)c2ncc(N3CCOCC3)cc12,i,nt,i,nt,nt,nt,nt,nt,nt,nt
COc1ccc(NC(=O)C2CCCN(c3nnc(C)c4c(C)n(-c5ccccc5)nc34)C2)cc1Cl (stereo not drawn),?,?,i,?,20µM,i,i,i,43µM,?
Cc1nnc(N2CCCC(C(=O)Nc3ccccc3C(F)(F)F)C2)c2nn(-c3ccccc3)c(C)c12 (stereo not drawn),?,i,i,28µM,13µM,i,i,i,?,?
COc1c(Cl)cc(Cl)cc1/C=C(\C#N)c1nc2ccccc2[nH]1,i,i,i,?,11µM,?,?,i,i,?
CN(C)CCOc1cc(-c2cn[nH]c2)ccc1NC(=O)C1COc2ccccc2O1 (stereo not drawn),i,nt,i,nt,nt,nt,nt,nt,nt,nt
COc1ccc(-c2c(C)nn3c(N4CCN(c5ccccc5)CC4)cc(C)nc23)cc1OC,i,i,i,i,17µM,?,?,i,i,?
O=C(c1ccc(Nc2nc3ccccc3n3nnnc23)cc1)N1CCN(c2ccc(F)cc2)CC1,i,i,i,?,4µM,nt,nt,nt,nt,nt
CCCNS(=O)(=O)Nc1ncnc(OCCOc2ncc(Br)cn2)c1-c1ccc(Br)cc1,i,nt,i,nt,nt,nt,nt,nt,nt,nt
COc1ccc(C)cc1NC(=O)c1nnn(CC(=O)Nc2c(C)cccc2C)c1N,i,i,i,i,9.15µM,i,i,i,?,?
CCc1ccc(C(=O)Nc2cc(CN3CCN(C)CC3)cc(C(F)(F)F)c2)cc1C#Cc1cnc2ccnn2c1,i,nt,i,nt,nt,nt,nt,nt,nt,nt
Cc1cc2c(F)c(Oc3ncnn4cc(OC[C@@H](C)O)c(C)c34)ccc2[nH]1,i,nt,i,nt,nt,nt,nt,nt,nt,nt
Cc1ccc(C(=O)Nc2cccc3cccnc23)cc1Cl,i,i,8.91µM,i,i,nt,nt,nt,nt,nt
Cc1c(C(=O)Nc2ccccc2Br)oc2ccc(S(=O)(=O)N3CCOCC3)cc12,i,i,i,i,?,nt,nt,nt,nt,nt
